From PubChem BioAssay AID493243 (Broad Institute, 2011) come the findings set out here.

This test can be described thus: compounds quenching green fluorescent protein signal – biochemical, plate reader, dry powder, artefact control, dose response (AID 493243). The following applies: GFP fluorescence counter-screen. On the technique in general: Counterscreens check selectivity or assay interference.

Calls of active or inactive are those of the source. How the calls were made is not given here.

Usually AC50 stands for the concentration giving half of the maximal activity seen. For the compound `CCn1nc(/C=C/c2ccccc2)nc2c(=O)n(C)c(=O)nc1-2`, the concentration at half-maximal activity (AC50) is 221 nM (active).
